Hits are enriched below; roughly 7.4% of the tested compounds scored in any of these assays.
ELG1 genotoxic = induces genotoxicity in HEK293T cells with luciferase-tagged ELG1 | actives 1.3% (n = 330,000) | HEK293T ELG1-luciferase reporter, luminescence, 16 h | Potency, µM (series often up to 46 µM), without a hit: at the top dose activity change, positive = activation, hits mostly activators; further: % of control where 0% means no effect; nearly all actives have a fitted effect of over 60% in size
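Genotoxic stress is detected as increased luminescence from luciferase-tagged ELG1 in HEK293T cells, measured with ONE-Glo after a 16 hr treatment at 37 °C.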
FLuc counter = firefly luciferase modulation, counter-screen for miR-21 project; purified FLuc, Km substrates, luminescence inhibition; Potency, µM (doses to about 57.5 µM), without a hit: at the highest dose activity change, negative = inhibition, hits mostly inhibitors; actives 6.9% (n = 360,000);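 further: plate controls were vehicle for no effect and reference inhibitor for full effect; nearly all actives have a fitted effect of over 55% in size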
Target sequence (P08659 whole entry, looked up): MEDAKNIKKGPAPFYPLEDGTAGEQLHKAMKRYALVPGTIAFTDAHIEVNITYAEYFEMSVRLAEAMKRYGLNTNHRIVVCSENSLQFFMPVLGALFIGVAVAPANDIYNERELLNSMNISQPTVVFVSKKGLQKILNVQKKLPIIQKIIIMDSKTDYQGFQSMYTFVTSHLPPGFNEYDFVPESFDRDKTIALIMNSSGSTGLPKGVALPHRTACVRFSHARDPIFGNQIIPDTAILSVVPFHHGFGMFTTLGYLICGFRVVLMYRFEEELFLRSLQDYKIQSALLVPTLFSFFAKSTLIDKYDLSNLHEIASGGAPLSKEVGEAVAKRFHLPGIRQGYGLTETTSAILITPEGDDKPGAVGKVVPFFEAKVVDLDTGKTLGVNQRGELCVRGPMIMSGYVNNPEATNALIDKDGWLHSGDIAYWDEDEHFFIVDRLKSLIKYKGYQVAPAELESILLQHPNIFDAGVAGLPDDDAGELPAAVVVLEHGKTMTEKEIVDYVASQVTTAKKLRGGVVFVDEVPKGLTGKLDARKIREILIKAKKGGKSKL
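Purified P. pyralis luciferase, 10 nM final, with Km-level 10 uM D-luciferin and 10 uM ATP in 50 mM Tris acetate pH 7.5, 10 mM Mg acetate, 0.01% Tween-20, 0.05% BSA; 6-point qHTS titration about 60 µM downward; luminescence read.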
Rab9 promoter act = activates the Rab9 promoter; Huh7 Rab9 promoter-luciferase reporter, luminescence, 24 h; Potency, µM (series often up to 9.22 µM), for inactives: at the top dose activation, negative = inhibition, most hits filed as activators; actives 2.8% (n = 320,000); further: % of control where 0% means no effect; nearly all actives have a fitted effect of over 60% in size
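Huh7 cells stably carrying a Rab9 promoter-luciferase reporter, 1500 cells per well in OP-MEM I with 10% FBS, treated with compound 24 hours at 37C. Luciferase activity read by luminescence after 10 minutes with Amplite reagent.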
SMN2 splice enh = SMN2 splice variant enhancement | HEK293 SMN2-luciferase splicing reporter, luminescence, 30-36 h | Potency, µM (titrated, usually from 46.1 µM), inactives show at the highest dose activity change, positive = activation, actives largely listed as activators | actives 2.8% (n = 210,000) | AID 1458; further: % of control where 0% means no effect; nearly all actives have a fitted effect of over 55% in size
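HEK293 cells carry an SMN2 minigene-luciferase reporter in which exon 7 inclusion puts luciferase in frame. Cells were seeded at 2000 cells/well, attached for 10-12 hours, then exposed to compounds for 30-36 hours at 37C before ONE-Glo luminescence.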
NPC1 prom act = NPC1 promoter activation | AID 485313 | Potency, µM (series often up to 9.22 µM), for the others: at the highest dose activation, usual class: activators | actives 2.4% (n = 320,000) | Huh7 NPC1 promoter luciferase reporter, 24 h; further: % of control where 0% means no effect; nearly all actives have a fitted effect of over 60% in size
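Huh7 cells stably carrying NPC1 promoter–luciferase, plated in Opti-MEM with 10% FBS for 2 h, were exposed to compound in DMSO for 24 h at 37 °C; luciferase reagent was added for 10 min and luminescence read.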
* = called active by the depositor; ? = inconclusive; . = no result shown; [ ] = another dose, or the depositor's remark. The call rests on the fitted dose curve; in most records, active means well fitted curve in the direction sought with a large enough effect; inconclusive means small, poorly fitted or top-dose-only effect, or another doubt; inactive means no such curve, though single readings can be large; an effect the other way counts as inactive or inconclusive. Potency means the concentration at half of the fitted maximal effect.

SMILES	ELG1 genotoxic	FLuc counter	Rab9 promoter act	SMN2 splice enh	NPC1 prom act
Cc1ccc(-c2nc(N=Nc3ccc(O)cc3)n[nH]2)cc1	2%	8.5µM*	-9%	25µM*	5%
O=S(=O)(Nc1cccc(-c2ccc(N3CCCCC3)nn2)c1)c1ccc(F)cc1F	.	1.9µM*	.	.	.
COc1ccc(NC(=O)CSc2nnc(NC(=O)Nc3ccc(OC)cc3)s2)cc1	.	0.38µM*	.	.	.
COC(=O)c1ccc(Cl)cc1NC(=O)Nc1nnc(N(C)Cc2ccccc2)s1	.	-16%	.	.	.
CC1(C(=O)NC2CCCCC2)Cc2ccccc2C(=O)N1Cc1ccc(Cl)cc1 (stereo not drawn)	.	2%	.	-17%	.
COc1cccc(C(=O)N=c2sc3cc(S(C)(=O)=O)ccc3n2C)c1	?	-14%	3.5µM*	7%	?
O=C(Nc1ccccc1)N1CCc2ccccc21	9.2µM*	21µM*	1µM*	14µM*	1.6µM*
NC(=O)NC(=O)[C@H]1CCCC[C@@H]1C(=O)O	.	.	.	-15%[9.22 µM]	.
COCCCNc1oc(/C=C/c2cc(OC)c(OC)c(OC)c2)nc1C#N	.	-1%	.	?	.
Cc1cc(C(=O)CN2C(=O)c3ccccc3S2(=O)=O)c(C)n1C(C)C	2%	.	?	.	-3%
NC(=O)c1ccsc1NC(=O)COC(=O)/C=C/c1ccccc1	-17%	11µM*	0%	.	7%
COc1ccccc1C(=O)NNC(=O)c1cccc(Br)c1	?	12µM*	?	.	2.8µM*
Cc1ccc(Cl)cc1NC(=O)CCCn1c(=O)c2cccn2c2cccnc21	.	-2%	.	.	.
CC(=O)Nc1ccc(NC(=O)Nc2ccc(C)c(C)c2)cc1	?	-2%	15%	7%	-1%
Cc1ccc(-c2nc3cccnc3s2)cc1NS(C)(=O)=O	?	13µM*	?	.	?
O=C(O)/C=C\C(=O)Nc1ccc2c(c1)C(=O)c1cc(F)ccc1-2	.	.	.	-7%[9.22 µM]	.
Cc1cccc(-n2cnc3cc(C(=O)NCc4ccccc4Cl)ccc32)c1	.	-15%	.	.	.
N#Cc1cccc(NC(=O)N2CCCC3(CCN(C(=O)c4cnccn4)CC3)C2)c1	.	.	.	8%	.
O=C(NC(=S)NCc1ccc(-c2nc3ccccc3s2)cc1)c1ccco1	16µM*	2.7µM*	4µM*	.	3.2µM*
Cc1ccc(NC(=O)Nc2ccc3c(c2)CCC3)cc1	?	?	2µM*	.	2µM*
O=C(Nc1ccc(Cl)cc1)Nc1ccc2c(c1)OCO2	4.1µM*	2.1µM*	1.8µM*	.	1.1µM*
O=C1/C(=C/N(C(=O)c2ccco2)c2ccc(Br)cc2)Sc2ccccc21	12µM*	0.34µM*	?	.	?
O=C(Nc1ccccc1-c1nc2ccccc2s1)C1=COCCO1	-3%	4%	-3%	-18%	-5%
O=C(CSc1nnc(-c2cccs2)o1)OC1CCCCC1	2%	24µM*	4%	-3%	-4%
COc1ccc(-c2nsc(NC(=O)c3oc4cc(C)c(C)cc4c3C)n2)cc1	.	-6%	.	4%	.
SMILES	ELG1 genotoxic	FLuc counter	Rab9 promoter act	SMN2 splice enh	NPC1 prom act
COc1ccc2c(c1)N(C[C@@H](C)CN(C)C)c1ccccc1S2	.	.	.	-11%[20.6 µM]	.
CCc1cccc(NC(=O)CCc2c(C)nn(-c3ccc(N4CCOCC4)nn3)c2C)c1	3%	17µM*	8%	.	13%
N/C(=N\OC(=O)/C=C/c1ccccc1)c1ccccn1	4.1µM*	0.67µM*	2.5µM*	13µM*	?
Cc1ccc(S(=O)(=O)N/N=C/c2cccn2-c2ccc(Cl)cc2)cc1	11%	0.54µM*	?	-20%	?
Cc1ccc(-c2nc(-c3ccncc3)no2)cc1C	2.3µM*	0.76µM*	0.56µM*	.	0.71µM*
COC(=O)Cc1c(C)nc2nc(-c3ccc(Cl)cc3)[nH]n2c1=O	?	11µM*	26%	4%	17%
CCOC(=O)c1ccc(NC(=O)N2CCc3ccccc32)cc1	8.2µM*	1.9µM*	1.8µM*	16µM*	1.8µM*
CCN(C(=O)C1CCN(S(=O)(=O)c2cc(Br)cc3c2N(C(C)=O)CC3)CC1)c1cccc(C)c1	.	0%	.	-12%	.
O=C1/C(=C/c2ccc(F)cc2)CCC1C1CCCC1 (stereo not drawn)	?	0.67µM*	26%	10%	?
O=C(O)C1CCCCN1C(=O)c1cc2c(s1)CCCCC2 (stereo not drawn)	2%	.	0%	.	-8%
O=c1[nH]c(S)nc2sc3c(c12)CCCC3	1%	?	-3%	5%	0%
O=C1OCc2ccc(NC(=O)c3c(F)cccc3Cl)cc21	9%	-3%	18%	.	-3%
CCCn1nnc(NC(=O)c2cccc(OCC(C)C)c2)n1	16%	?	26%	6%	23%
O=[N+]([O-])c1ccccc1S(=O)(=O)Nc1ccc(-c2ccc(N3CCCC3)nn2)cc1	20%	-28%	26%	.	-2%
COc1ccc(Cl)cc1NC(=O)Nc1ccc(C(=O)N2CCCC2)cc1	-6%	21µM*	19%	.	20%
CC(=O)Nc1ccc(NC(=O)c2ccc(-c3ccccc3Cl)o2)cc1	?	-19%	?	.	6%
O=C(Nc1nc(-c2ccccc2)ns1)c1ccncc1	1%	11µM*	28%	.	24%
Cc1cccc(C(=O)OCc2cc(=O)n3nc(C4CC4)sc3n2)c1	.	-6%	.	.	.
O=c1c2ccccc2cnn1-c1ccc(Cl)cc1	?	5.4µM*	1µM*	10µM*	1.4µM*
O=C(/C=C/c1ccccc1)NNC1=NS(=O)(=O)c2ccccc21	2%	24µM*	10%	.	-2%
Cc1ccc(C(=O)OCC(=O)N2CCC(C)CC2)cc1S(=O)(=O)N1CCCCC1	3%	17µM*	3%	.	0%
Cc1nc2sc(C(=O)c3ccccc3)c(N)c2c(C)c1C	11%	?	29%	1%	9%
Cn1c(-c2ccc(Cl)cc2)cnc1N	-2%	0%	7%	-4%	9%
ClC(=Nc1cccc2ccccc12)N(c1ccccc1)c1ccccc1	.	.	.	4%[9.22 µM]	.
COc1ccc(NC(=O)C/C(C)=N/NC(=O)c2ccco2)c([N+](=O)[O-])c1	-15%	-3%	-2%	.	0%
N#CCCn1cnc2c1NC=NC2Cl (stereo not drawn)	.	.	.	-1%	.
COc1cccc(C2=NOC(C(=O)N3CCOCC3)C2)c1 (stereo not drawn)	?	19µM*	?	8%	3.5µM*
c1ccc(C2Nc3ccccc3-c3nc4ccccc4n32)nc1 (stereo not drawn)	2%	?	-1%	-8%	-6%
COc1ccccc1C(=O)Nc1nnc(C)s1	13µM*	17µM*	?	18%	?

High-throughput results deposited in PubChem by National Center for Advancing Translational Sciences (NCATS).
